In PubChem BioAssay (NCATS) one finds Potency, activity, negative = cell killing and outcome data, which are given here for five compounds.

The subject of experiment [1] is MCC-26. Nature of the experiment: qHTS assay to identify novel small-molecules to repurpose for Merkel cell carcinoma treatment (AID 1296009). Also: nearly all actives have a fitted effect of over 60% in size. As to conditions: MCC and control cell lines, CellTiter-Glo viability, 72 h; series mostly up to 46 µM. In outline:
(§1)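 72 hr, 37 degree celsius; NPC 8-pt / MIPE 11-pt dose response; compound pinned in DMSO; CellTiter-Glo, 10 min RT, luminescence; normalized to no-cell and DMSO controls.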
In general terms: Quantitative high-throughput screening tests each substance at several concentrations.

Experiment [2] relates to MKL-1. The experiment is described as above. The settings on record: MCC and control cell lines, CellTiter-Glo viability, 72 h; series mostly up to 46 µM. In short, it runs like this:
as §1
(In general: Cellular ATP, detected with luciferase, serves as a proxy for viable cell number.)

The subject of experiment [3] is MKL-2. The description is as above. As to conditions: MCC and control cell lines, CellTiter-Glo viability, 72 h; series mostly up to 46 µM. In outline: as §1
Experiment [4] deals with UISO. The description is as above. As to conditions: MCC and control cell lines, CellTiter-Glo viability, 72 h; series mostly up to 46 µM. In outline:
as §1

Experiment [5] has as its system WaGa. The description is as above. The settings on record: MCC and control cell lines, CellTiter-Glo viability, 72 h; series mostly up to 46 µM. In short, it runs like this: as §1
Experiment [6] relates to C33A. Briefly: Primary qHTS to identify gynecologic anti-cancer compounds using libraries of approved drugs and bioactive compounds (AID 1345084). Also: nearly all actives have a fitted effect of over 55% in size. Also: potency is read from the fitted curve at half-maximal effect. As to conditions: Gynecologic cancer cell panel viability, ATPlite luminescence, 48 h; series mostly up to 57.5 µM. In short, it runs like this:
(§2)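 Five-concentration response, 48 h; readout is ATP-driven luciferase luminescence.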

For experiment [7], the system named is CAOV3. The description is as above. The settings on record: Gynecologic cancer cell panel viability, ATPlite luminescence, 48 h; series mostly up to 57.5 µM. In short, it runs like this: as §2
Experiment [8] deals with CASKI. Described as above. As to conditions: Gynecologic cancer cell panel viability, ATPlite luminescence, 48 h; series mostly up to 57.5 µM. In short, it runs like this: as §2
In experiment [9] the test system is Es-2. Described as above. The settings on record: Gynecologic cancer cell panel viability, ATPlite luminescence, 48 h; series mostly up to 57.5 µM. In short, it runs like this:
as §2

For experiment [10], the system named is HeLa. The description is as above. As to conditions: Gynecologic cancer cell panel viability, ATPlite luminescence, 48 h; series mostly up to 57.5 µM. In short, it runs like this:
as §2

Experiment [11] deals with Hek293T. Described as above. As to conditions: Gynecologic cancer cell panel viability, ATPlite luminescence, 48 h, control line for the selectivity index; series mostly up to 57.5 µM. In outline: as §2
Experiment [12] relates to JEG-3. Described as above. The settings on record: Gynecologic cancer cell panel viability, ATPlite luminescence, 48 h; series mostly up to 57.5 µM. In short, it runs like this: as §2
Experiment [13] concerns OV90. Described as above. As to conditions: Gynecologic cancer cell panel viability, ATPlite luminescence, 48 h; series mostly up to 57.5 µM. In outline:
as §2

Experiment [14] has as its system PA-1. The description is as above. The settings on record: Gynecologic cancer cell panel viability, ATPlite luminescence, 48 h; series mostly up to 57.5 µM. In outline:
as §2

Experiment [15] concerns SKOV3. Described as above. The settings on record: Gynecologic cancer cell panel viability, ATPlite luminescence, 48 h; series mostly up to 57.5 µM. In outline:
as §2

The subject of experiment [16] is Tov-21-G. Described as above. As to conditions: Gynecologic cancer cell panel viability, ATPlite luminescence, 48 h; series mostly up to 57.5 µM. In short, it runs like this: as §2
The subject of experiment [17] is Tov112D. The description is as above. As to conditions: Gynecologic cancer cell panel viability, ATPlite luminescence, 48 h; series mostly up to 57.5 µM. In outline:
as §2

A short description of experiment [18]: Drug repurposing screens with cells derived from glioblastoma tumor samples (AID 1345199). Also: nearly all actives have a fitted effect of over 40% in size. Also: potency is read from the fitted curve at half-maximal effect. As to conditions: GBM patient neurospheres viability, ATP luminescence, 48 h. In outline: (§3)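 Four patient lines of CD133+ GBM neurospheres were screened at several concentrations; hits were retested in those lines plus three slower-growing GBM lines, using 48-hour treatment and ATP-based viability.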

The subject of experiment [19] is NIH3T3. Nature of the experiment: qHTS assay to identify novel small-molecules to repurpose for Merkel cell carcinoma treatment (AID 1296009). Also: nearly all actives have a fitted effect of over 60% in size. The settings on record: MCC and control cell lines, CellTiter-Glo viability, 72 h; at 44.8 µM (top of the series) unless noted. In outline:
as §1

Experiment [20] concerns astro. Briefly: Drug repurposing screens with cells derived from glioblastoma tumor samples (AID 1345199). Also: nearly all actives have a fitted effect of over 40% in size. Also: potency is read from the fitted curve at half-maximal effect. As to conditions: viability, ATP luminescence, 48 h; series mostly up to 45.9 µM. In outline: as §3
[21] abbreviates: at 46.1 µM (top of the series), tumour line C.
The mark [22] stands for this setting: at 45.9 µM (top of the series), tumour line B.
Where [23] appears, read: at 45.9 µM (top of the series), tumour line D.
Where [24] appears, read: at 46 µM (top of the series), tumour line A.

Where “and” joins values, the source holds several entries; their conditions need not be identical. Equal entries are not always repeated. Records with an inconclusive call do not appear. The source holds several records for some structures; these can differ, active in one and inactive in another. A number with no mark means an inactive call. Calls of active or inactive are those of the source. Calls follow the shape of the dose curve; as a rule, active = well fitted curve in the direction sought with a large enough effect; inconclusive = small, poorly fitted or top-dose-only effect, or another doubt; inactive = no such curve, though single readings can be large; an effect the other way counts as inactive or inconclusive.
% is scaled to controls: 0 for no effect and ±100 for the full control effect.

On to `C[C@]12CC[C@@H]3c4ccc(O)cc4CC[C@H]3[C@@H]1CC[C@@H]2OC(=O)CCC1CCCC1`, for which the Potency result in experiment [1], in experiment [2], in [3], in [4], in experiment [5] and in experiment [6] was “inactive” each time. Also, the Potency result in [7], in experiment [8], in experiment [9], in experiment [11], in experiment [12] and in [13] was “inactive” in each case. Besides, the Potency result in experiment [14], in [15], in experiment [16] and in [17] was “inactive” each time. The Potency was 10 µM (active) and 20 µM (active) in [10]; 7.94 µM (active) and 22.4 µM (active) in experiment [18] (tumour line A); 35.5 µM (active) in [18] (tumour line B); 35.5 µM (active) and 20 µM (active) in [18] (tumour line D). The activity, negative = cell killing in experiment [18] (setting [21]) was -26.4% and -9.85%.
`CC1=C(C/C=C(\C)CCC[C@H](C)CCC[C@H](C)CCCC(C)C)C(=O)c2ccccc2C1=O`: the Potency entry in [1], in [2], in [3], in experiment [4], in experiment [5] and in [6] was “inactive” each time. For the same compound, the Potency entry in [7], in experiment [8], in experiment [9], in experiment [10], in [11] and in experiment [12] was “inactive” in each case. Also, the Potency entry in experiment [13], in experiment [14], in experiment [15], in experiment [16] and in [17] was “inactive” throughout. The activity, negative = cell killing in experiment [18] (setting [21]) was -10.9%. In experiment [18] (tumour line A), the Potency is 11.2 µM (active).
Turning to `NC(CSCC(=O)O)C(=O)O` (stereo unspecified), the Potency result in [1], in experiment [2], in [3], in [4], in experiment [5] and in experiment [6] was “inactive” each time. The Potency result in experiment [8], in experiment [9], in [10], in experiment [11], in experiment [12] and in experiment [13] was “inactive” each time. The Potency result in [14], in [15], in experiment [16], in experiment [17] and in experiment [20] was “inactive” each time. Further, the compound was called inactive in experiment [19]. In addition, the activity, negative = cell killing in experiment [18] (setting [22]) was -1.36%; in [18] (setting [23]), -6.13%; in [18] (setting [24]), -25.4%; in experiment [18] (setting [21]), -7.6%.
For `COc1cc2[nH]c(=O)[nH]c(=O)c2cc1OC`, the Potency entry in experiment [1], in experiment [2], in experiment [3], in experiment [4], in experiment [5] and in experiment [6] was “inactive” throughout. Also, the Potency result in [7], in [8], in experiment [9], in experiment [10], in experiment [11] and in [12] was “inactive” throughout. Besides, the Potency result in experiment [13], in [14], in experiment [15], in [16], in experiment [17] and in experiment [20] was “inactive” in each case. Also, the activity, negative = cell killing was -13.5% in experiment [18] (at 20 µM (top of the series), tumour line C); -9.77% in experiment [18] (at 21.2 µM (top of the series), tumour line B); 1.35% in experiment [18] (at 21.2 µM (top of the series), tumour line D); -29.6% in [18] (at 21.3 µM (top of the series), tumour line A).
As for `O=C1N=C(O)CN1/N=C/c1ccc(-c2ccc([N+](=O)[O-])cc2)o1`, the Potency entry in experiment [1], in experiment [2], in experiment [3], in [4], in experiment [5] and in experiment [6] was “inactive” each time. The Potency entry in experiment [7], in [8], in experiment [9], in [10], in experiment [11] and in experiment [12] was “inactive” each time. Moreover, the Potency result in experiment [13], in experiment [14], in [15], in [16], in experiment [17] and in experiment [20] was “inactive” each time. Further, the activity, negative = cell killing in [18] (setting [22]) is -7.61%; in [18] (setting [23]), 2.91%; in experiment [18] (setting [24]), -22.1%; in experiment [18] (setting [21]) it was -1.99%.
